Assay outcomes: PubChem, several laboratories
PLC-gamma1 inh: blocks human PLC-gamma1 enzyme activity | P19174 | purified PLC-gamma1, fluorogenic substrate, fluorescence | inhibition, % at 12.2 µM | hit rate 0.84% among 370,000 | AID 720700; in the data active = inhibition above about 9.5%
Rce1 inh: blocks yeast Ras-converting enzyme. Q03530. yeast membranes, quenched prenylated peptide cleavage fluorescence. calls only. hit rate 0.27% among 290,000;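 active = fall in fluorescence gain of 50% or more versus controls, with final raw signal at or below 3038400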;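 note: plate controls were neutral control wells for no effect and wells lacking membranes for full effect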
PLC-beta3 inh: inhibitors of human phospholipase C beta3; Q01970; Purified PLC-beta3, fluorogenic substrate, fluorescence; inhibition, % at 12.2 µM; hit rate 0.18% among 370,000; AID 720704;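 note: 0% = median of compound wells on plate and 100% = full blocker control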
Target sequence (Q01970 whole entry, looked up): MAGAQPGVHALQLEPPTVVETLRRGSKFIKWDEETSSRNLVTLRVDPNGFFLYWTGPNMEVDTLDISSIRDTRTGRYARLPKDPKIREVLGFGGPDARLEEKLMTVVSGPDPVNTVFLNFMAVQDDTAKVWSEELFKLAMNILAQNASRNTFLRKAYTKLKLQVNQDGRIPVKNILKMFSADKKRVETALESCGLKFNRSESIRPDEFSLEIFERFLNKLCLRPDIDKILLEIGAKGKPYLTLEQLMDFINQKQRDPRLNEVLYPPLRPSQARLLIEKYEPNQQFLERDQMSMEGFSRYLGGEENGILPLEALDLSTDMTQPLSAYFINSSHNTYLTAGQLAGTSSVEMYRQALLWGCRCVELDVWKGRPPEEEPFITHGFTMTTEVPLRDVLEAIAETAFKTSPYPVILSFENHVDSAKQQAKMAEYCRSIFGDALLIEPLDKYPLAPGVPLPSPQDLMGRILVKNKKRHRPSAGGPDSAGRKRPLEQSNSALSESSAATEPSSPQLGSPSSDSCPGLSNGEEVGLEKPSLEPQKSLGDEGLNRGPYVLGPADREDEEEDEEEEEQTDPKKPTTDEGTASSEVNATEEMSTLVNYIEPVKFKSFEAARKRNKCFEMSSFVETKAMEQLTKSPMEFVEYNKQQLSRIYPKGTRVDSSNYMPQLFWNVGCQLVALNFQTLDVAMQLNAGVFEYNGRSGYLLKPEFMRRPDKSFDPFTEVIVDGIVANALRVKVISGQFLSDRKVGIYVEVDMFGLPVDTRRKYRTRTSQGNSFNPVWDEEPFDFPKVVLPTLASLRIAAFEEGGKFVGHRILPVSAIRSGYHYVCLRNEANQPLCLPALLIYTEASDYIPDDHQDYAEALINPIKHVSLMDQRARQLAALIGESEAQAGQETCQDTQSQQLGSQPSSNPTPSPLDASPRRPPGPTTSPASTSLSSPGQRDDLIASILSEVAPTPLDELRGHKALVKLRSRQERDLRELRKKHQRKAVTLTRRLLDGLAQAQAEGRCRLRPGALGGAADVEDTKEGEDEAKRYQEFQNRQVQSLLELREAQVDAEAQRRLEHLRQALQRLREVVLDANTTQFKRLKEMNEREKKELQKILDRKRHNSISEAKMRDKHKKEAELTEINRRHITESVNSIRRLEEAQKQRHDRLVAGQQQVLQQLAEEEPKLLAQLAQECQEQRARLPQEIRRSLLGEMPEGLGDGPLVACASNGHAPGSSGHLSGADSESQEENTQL
ADAM10 inh: inhibits human ADAM10; hit rate 0.62% among 370,000; recombinant ADAM10, EDANS/DABCYL FRET peptide cleavage, 3 h; O14672; inhibition, % at 7 µM;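 active = inhibition above a per-campaign cutoff equal to the mean of compounds falling between control-based bounds plus 3 SD, cut at about 20% in these data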;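 note: 0% = DMSO wells while the 100% control is not disclosed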
ADAM17 inh: ADAM17 inhibition, QFRET primary screen; hit rate 0.83% among 370,000; inhibition, % at 6.95 µM; recombinant ADAM17, EDANS/DABCYL FRET peptide cleavage; P78536;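 active = inhibition above the mean of compounds lying between control limits plus 3 SD, set per campaign, cut at about 8.5% in these data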;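 note: 0% = DMSO-only wells as the low control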
ADAM10 confirm: confirmation of inhibitors of human ADAM10 | shares compounds with ADAM10 inh | ADAM10 QFRET peptide cleavage, EDANS fluorescence | inhibition, % at 6.95 µM | hit rate 1% among 2,100 | AID 743208;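 active = inhibition above about 20% chosen separately for each screening run, limit read from the data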;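 note: 0% = DMSO wells and 100% = marimastat wells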
ADAM17 counter: inhibits human ADAM17 in ADAM10 exosite counter-screen; ADAM17 QFRET peptide cleavage, EDANS fluorescence; inhibition, % at 6.95 µM; shares compounds with ADAM10 inh; hit rate 0.5% among 2,100;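 active = mean triplicate inhibition above the solvent-only control wells' mean plus 3 SD, cut at about 12% in these data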;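 note: 0% = DMSO wells and 100% = marimastat wells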
ADAM10 counter: ADAM10 inhibition, counter-screen for ADAM17 exosite hits; hit rate 47% among 2,900; shares compounds with ADAM17 inh; recombinant ADAM10, EDANS/DABCYL FRET peptide cleavage, 3 h; inhibition, % at 6.95 µM;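 active = mean inhibition over the triplicate runs exceeds the activity threshold set in the earlier primary screen, cut at about 20% in these data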;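 note: 0% = DMSO wells and 100% = marimastat wells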
ADAM17 confirm: human ADAM17 inhibition, confirmation. AID 743257. shares compounds with ADAM17 inh. hit rate 65% among 2,900. inhibition, % at 6.95 µM. recombinant ADAM17, EDANS/DABCYL QFRET peptide cleavage;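 active = mean inhibition across replicates above the hit cutoff set in the primary screen, cut at about 8.5% in these data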;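 note: 0% = DMSO wells and 100% = marimastat wells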
PLCg1 ctr: inhibits human PLC-gamma1 in PLC-beta3 counter-screen. inhibition, % at 12.3 µM. purified PLC-gamma1, fluorogenic substrate, fluorescence. shares compounds with PLC-gamma1 inh. hit rate 3.1% among 3,300. AID 743258; in the data active = inhibition above about 9.5%
PLCb3 confirm: confirmation of human PLC-beta3 inhibitors; shares compounds with PLC-gamma1 inh; purified PLC-beta3, fluorogenic substrate fluorescence; inhibition, % at 12.3 µM; hit rate 1% among 3,300
Starred values were filed as active, the others as inactive. The list is not random: actives were taken first. Their share in the collection is about 2.1%. Cut-off read from the data, not from the text of the source, unless noted: active = inhibition above about 11%; inactive = the rest.

`CC(C)C[C@H](NC(=O)c1[nH]cnc1C(=O)N[C@H](C)c1ccccc1)C(=O)OCc1ccccc1` gave PLC-gamma1 inh 9.6*, Rce1 inh inactive, PLC-beta3 inh 6, ADAM10 inh 27*, ADAM17 inh 13*, ADAM10 confirm 6, ADAM17 counter 3, ADAM10 counter 46*, ADAM17 confirm 21*, PLCg1 ctr 0 and PLCb3 confirm 0.
For O=C(NCC1CCCO1)c1cccc(S(=O)(=O)N(Cc2ccccc2)c2ccccc2)c1 (stereo unspecified) the results were PLC-gamma1 inh -1, Rce1 inh inactive, PLC-beta3 inh 0, ADAM10 inh 9 and ADAM17 inh 1.
For CCC(C)(C)NC(=O)c1ccc(Sc2nncn2C)c([N+](=O)[O-])c1 the results were PLC-gamma1 inh -2, Rce1 inh inactive, PLC-beta3 inh 1, ADAM10 inh -5 and ADAM17 inh -2.
For CCN(CC)S(=O)(=O)c1cc([N+](=O)[O-])ccc1NNC(=O)Nc1ccccc1OC the results were PLC-gamma1 inh 10*, Rce1 inh inactive, PLC-beta3 inh 6, ADAM10 inh 26*, ADAM17 inh 10*, ADAM10 confirm 1, ADAM17 counter 0, ADAM10 counter 8, ADAM17 confirm 7, PLCg1 ctr 2 and PLCb3 confirm 5.
`Clc1ccccc1CSc1nnc(-c2ccccn2)n1Cc1ccco1` gave PLC-gamma1 inh 12*, PLC-beta3 inh 1, ADAM10 inh 21*, ADAM17 inh 8, ADAM10 confirm 1, ADAM17 counter 0, PLCg1 ctr -5 and PLCb3 confirm -4.
For O=C(CSc1nnc(-c2ccncc2)o1)Nc1nncs1 the results were PLC-gamma1 inh -7, Rce1 inh inactive, PLC-beta3 inh -13, ADAM10 inh 2 and ADAM17 inh -2.
Screening CCNC(=S)N1CCN(c2nc(-c3cccc(OC)c3)cs2)CC1 returned PLC-gamma1 inh 0, Rce1 inh inactive, PLC-beta3 inh -6, ADAM10 inh 4 and ADAM17 inh 3.
CC(=O)Oc1ccc(C(=O)Nc2cccc(C(=O)c3ccc(C)c(C)c3)c2)cc1 was read as PLC-gamma1 inh 15*, Rce1 inh inactive, PLC-beta3 inh 9, ADAM10 inh 32*, ADAM17 inh 16*, ADAM10 confirm 6, ADAM17 counter 2, ADAM10 counter 14, ADAM17 confirm 12*, PLCg1 ctr -2 and PLCb3 confirm -2.
For COc1ccccc1-c1cc(N)n(S(=O)(=O)c2cccc3nsnc23)n1 the results were PLC-gamma1 inh 12*, Rce1 inh inactive, PLC-beta3 inh 3, ADAM10 inh 23*, ADAM17 inh 4, ADAM10 confirm 2, ADAM17 counter -1, PLCg1 ctr -2 and PLCb3 confirm 2.
Screening COc1cc2c(cc1OC)C(c1c(Cl)cccc1Cl)=NCC2 returned PLC-gamma1 inh -92, PLC-beta3 inh -127, ADAM10 inh -15 and ADAM17 inh 1.
For O=C(/C=C/c1ccc(O)c(O)c1)c1ccc(S(=O)(=O)N2CCCCCC2)cc1 the results were PLC-gamma1 inh 11*, Rce1 inh inactive, PLC-beta3 inh 7, ADAM10 inh 34*, ADAM17 inh 18*, ADAM10 confirm 6, ADAM17 counter 2, ADAM10 counter 27*, ADAM17 confirm 17*, PLCg1 ctr -1 and PLCb3 confirm -2.
O=C(Nc1nc2ccccc2s1)C1CCCO1 (stereo unspecified) was read as PLC-gamma1 inh 0, Rce1 inh inactive, PLC-beta3 inh -1, ADAM10 inh 1 and ADAM17 inh -2.
CC1CCCC(C)N1C(=O)COc1ccc(F)cc1 (stereo unspecified) was read as PLC-gamma1 inh 1, Rce1 inh inactive, PLC-beta3 inh 4, ADAM10 inh 0 and ADAM17 inh 0.
`O=C(CSc1ccc(Cl)cc1Cl)N1CCC(c2nc3ccccc3s2)CC1` gave PLC-gamma1 inh 11*, Rce1 inh inactive, PLC-beta3 inh -4, ADAM10 inh 21*, ADAM17 inh 12*, ADAM10 confirm 11, ADAM17 counter 4, ADAM10 counter 18, ADAM17 confirm 13*, PLCg1 ctr -4 and PLCb3 confirm -9.
COCCn1c(SCC(=O)N2CCCC2)nc2c(c1=O)SCC2 was read as PLC-gamma1 inh 7, PLC-beta3 inh 11*, ADAM10 inh 21*, ADAM17 inh 7, ADAM10 confirm 6, ADAM17 counter 1, PLCg1 ctr 4 and PLCb3 confirm 4.
Cc1cc(N2CCCCC2)nc(SCc2ccc(C#N)cc2)n1 was read as PLC-gamma1 inh 11*, Rce1 inh inactive, PLC-beta3 inh 6, ADAM10 inh 26*, ADAM17 inh 8.6*, ADAM10 confirm 3, ADAM17 counter 0, ADAM10 counter 20*, ADAM17 confirm 13*, PLCg1 ctr -1 and PLCb3 confirm -1.
O=C(CCSc1ccccc1Cl)Nc1cccc([N+](=O)[O-])c1 was read as PLC-gamma1 inh 11*, Rce1 inh inactive, PLC-beta3 inh 9, ADAM10 inh 29*, ADAM17 inh 12*, ADAM10 confirm 2, ADAM17 counter 0, ADAM10 counter 24*, ADAM17 confirm 12*, PLCg1 ctr 6 and PLCb3 confirm 6.
`Cc1ccn(CC(=O)N2CCCC(C(=O)c3cccc4ccccc34)C2)n1` (stereo unspecified) gave PLC-gamma1 inh -3, Rce1 inh inactive, PLC-beta3 inh -8, ADAM10 inh -6 and ADAM17 inh -5.
For COc1cc2cc(-c3ccc(OC)c(OC)c3C)nc(N)c2cc1OC the results were PLC-gamma1 inh -69, Rce1 inh inactive, PLC-beta3 inh -106, ADAM10 inh -74 and ADAM17 inh -26.
CCn1c(NCc2ccccc2NS(=O)(=O)c2ccc(C)cc2)nc2ccccc21 was read as PLC-gamma1 inh 9, Rce1 inh inactive, PLC-beta3 inh 12*, ADAM10 inh 27*, ADAM17 inh 16*, ADAM10 confirm 6, ADAM17 counter 3, ADAM10 counter 24*, ADAM17 confirm 15*, PLCg1 ctr 0 and PLCb3 confirm 0.
